The source of these data is PubChem BioAssay (NCATS).

Inconclusive results are not listed. Calls of active or inactive are those of the source. Unless noted, calls follow the shape of the dose curve; as a rule, active = well fitted curve in either direction with a large enough effect (not every such curve was filed as active); inconclusive = small, poorly fitted or top-dose-only effect, or another doubt; inactive = flat fitted curve, though single readings scatter.

Experiment [1] has as its target Lysosomal acid glucosylceramidase (Homo sapiens) (UniProt P04062). As to the kind of experiment: Glucocerebrosidase-p2 (AID 348; in the data active = potency below about 10 µM; also: potency is read from the fitted curve at half-maximal effect). To be noted: purified GBA, blue fluorogenic substrate, 40 min. The procedure, abridged:
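Compounds titrated from 0.6 nM upwards against 0.2 nM enzyme in pH 5.9 citric acid/KH2PO4, taurocholate, tween-20; blue fluorogenic substrate 80 uM, 40 min room temperature, stopped and read Ex 365/Em 440 for AC50.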

The nature of experiment [2]: AP1 Signaling Pathway (AID 357). Also: % is scaled to controls: 0 for no effect and ±100 for the full control effect. To be noted: ME-180 AP-1-bla reporter, EGF-induced, beta-lactamase ratio, 5 h; at 7.69 µM (top of the series) unless noted. The gist of the method: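 Read-out was the 460nm/530nm emission ratio (excitation 405nm) after CCF4 loading for 2.5 hours at room temperature. Cells carried an AP-1-driven beta-lactamase reporter, were stimulated with EC50 EGF plus compound for 5 hours, and AC50 values came from titrations.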

Experiment [3] in a line: Stat Signaling Pathway (AID 446).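 Also: ME-180 cervical cancer cells given 40 pM IL-6 alongside compound; SIE-controlled beta-lactamase reporter measured as 460/530 nm FRET emission ratio; % is scaled to controls: 0 for no effect and ±100 for the full control effect.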 To be noted: ME-180 (cervical carcinoma) SIE beta-lactamase reporter, IL-6 stimulated, 5 h; at 7.69 µM (top of the series) unless noted. The gist of the method:
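ME-180 SIE-bla cells; overnight plating; cpd + IL-6 40 pM, 5 h, 37 C; LiveBLAzer 2.5 h RT; 460/530 nm emission ratio. Normalized to 300 pM IL-6 and 125 nM JAK inhibitor controls.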

The target of experiment [4] is Glucocorticoid receptor (Homo sapiens) (UniProt P04150). Briefly: GR-EFC Redistribution (AID 451; calls by dose curve; also: potency is read from the fitted curve at half-maximal effect). To be noted: CHO-K1 GR-EFC translocation, beta-gal luminescence, 2 h. The procedure, abridged:
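CHO-K1 cells expressing nuclear EA and GR-ED fragments of b-gal; compounds titrated up to 46 uM final, 2 h at 37 C. GR nuclear translocation read as complemented b-gal luminescence after 1 h RT detection.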

Experiment [5] deals with Mitogen-activated protein kinase 10 (Mus musculus) (UniProt Q61831). As to the kind of experiment: JNK3 AlphaScreen Assay (AID 530).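 Also: kinase came from lysate of stimulated human HepG2 cells; signal reports phosphorylation of biotinylated GST-cJun 1-79 at Ser73 with 10 µM ATP; % is scaled to controls: 0 for no effect and ±100 for the full control effect.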 The note with it: JNK3 lysate, c-Jun phosphorylation; series mostly up to 57.1 µM. The gist of the method:
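Pre-activated (IL-1β/TNFα) JNK3 in HepG2 lysates phosphorylates biotin-GST-cJun(1-79), 10 uM ATP; anti-phospho-cJun(Ser73) AlphaScreen read at room temperature, pH 7.6 Tris buffer. Compounds pre-incubated 15 min as titrations.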

The target in experiment [6] is 3',5'-cyclic-AMP phosphodiesterase 4B (Homo sapiens) (UniProt Q07343). As to the kind of experiment: qHTS Assay for Inhibitors of PDE-IV (AID 607; active = well fitted activation curve with a large enough effect in the main read-out, with a control signal flat, not every such curve was filed as active; also: % of control where 0% means no effect). To be noted: HEK293 ACTOne CNG channel cells, membrane potential fluorescence; series mostly up to 22.9 µM. The gist of the method:
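ACTOne HEK293 cells carry a modified cAMP-gated CNG channel and express endogenous PDE4; plated 1000 cells/well, compounds up to 22.9 uM final. Membrane-potential dye fluorescence (ex 535/em 590) was read; parental cells received 10 uM forskolin + 100 uM RO 20-1724.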
For orientation: Quantitative high-throughput screening tests each substance at several concentrations.

A short description of experiment [7]: qHTS Assay for Lipid Storage Modulators (AID 1519; calls by dose curve). To be noted: Drosophila S3 cells, BODIPY lipid droplet/cell ratio, laser cytometry, cells loaded with oleic acid; for activity change, negative = inhibition: at 57.5 µM (top of the series). The procedure, abridged: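 Cells seeded at 5,000 per well were treated with compounds over a concentration series and loaded with oleic acid (400 uM, as added). Lipid droplet fluorescence (488 nm excitation, 500-530 nm channel) was read by laser-scanning cytometry and normalized to 20 uM Triacsin C.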

Experiment [8] is described as follows: Primary qHTS for small molecule stabilizers of the endoplasmic reticulum resident proteome: Secreted ER Calcium Modulated Protein (SERCaMP) assay (AID 1508630; active = well fitted curve in the direction sought with a large enough effect; an effect the other way counts as inactive or inconclusive; also: % is scaled to controls: 0 for no effect and ±100 for the full control effect). To be noted: SH-SY5Y GLuc-SERCaMP (Gaussia luciferase released on ER calcium loss) secretion, thapsigargin, luminescence; series mostly up to 38.4 µM. The gist of the method:
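GLuc-SERCaMP-expressing SH-SY5Y cells, pretreated 16 h with compound, are challenged with thapsigargin to empty ER calcium stores; after 4 h, coelenterazine is added directly to the medium and luminescence is imaged.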

Experiment [9] concerns the target Cytochrome P450 1A2 (Homo sapiens) (UniProt P05177). As to the kind of experiment: p450-cyp1a2 (AID 410; calls by dose curve; also: potency is read from the fitted curve at half-maximal effect;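 as to activity change, negative = inhibition: -100% = full effect of reference inhibitor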). The note with it: recombinant CYP1A2, luciferin-ME demethylation, luminescence; series mostly up to 57 µM. The gist of the method:
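Luminescent readout of luciferin formed from Luciferin-ME by human CYP1A2; data normalized against complete inhibition by 57 uM furafylline. Enzyme 20nM, substrate 100uM at Km, 100mM KPO4 buffer, 60 min reaction at room temperature.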

The target in experiment [10] is Cytochrome P450 3A4 (Homo sapiens) (UniProt P08684). Briefly: qHTS Assay for Activators of Cytochrome P450 3A4 (AID 885; active = well fitted curve in the direction sought with a large enough effect; an effect the other way counts as inactive or inconclusive; also: nearly all actives have a fitted effect of over 65% in size). To be noted: recombinant CYP3A4, Luciferin-PPXE luminescence, 60 min; series mostly up to 57.1 µM. The procedure, abridged:
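20nM CYP3A4 + 25uM Luciferin-PPXE (=KM), 200mM KPO4; cpd 10 min RT; NADPH regen, 60 min RT; stop w/ detection buffer, 20 min; luminescence. Normalized to 57 uM ketoconazole.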

The target of experiment [11] is Cytochrome P450 2D6 (Homo sapiens) (UniProt P10635). As to the kind of experiment: qHTS Assay for Inhibitors and Substrates of Cytochrome P450 2D6 (AID 891; active = well fitted curve in the direction sought with a large enough effect; an effect the other way counts as inactive or inconclusive; also: potency is read from the fitted curve at half-maximal effect; nearly all actives have a fitted effect of over 60% in size). To be noted: recombinant CYP2D6, luciferin-ME EGE luminescence; series mostly up to 57.1 µM. The procedure, abridged: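 Human CYP2D6 (5 nM) with 30 uM Luciferin-ME EGE (at Km) in 100 mM KPO4, compound preincubated 10 min, then NADPH regeneration system for 60 min at room temperature. Luciferin read by luminescence; normalized to 1.43 uM quinidine.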
Sequence of Cytochrome P450 2D6 (Homo sapiens) (P10635 whole entry, looked up): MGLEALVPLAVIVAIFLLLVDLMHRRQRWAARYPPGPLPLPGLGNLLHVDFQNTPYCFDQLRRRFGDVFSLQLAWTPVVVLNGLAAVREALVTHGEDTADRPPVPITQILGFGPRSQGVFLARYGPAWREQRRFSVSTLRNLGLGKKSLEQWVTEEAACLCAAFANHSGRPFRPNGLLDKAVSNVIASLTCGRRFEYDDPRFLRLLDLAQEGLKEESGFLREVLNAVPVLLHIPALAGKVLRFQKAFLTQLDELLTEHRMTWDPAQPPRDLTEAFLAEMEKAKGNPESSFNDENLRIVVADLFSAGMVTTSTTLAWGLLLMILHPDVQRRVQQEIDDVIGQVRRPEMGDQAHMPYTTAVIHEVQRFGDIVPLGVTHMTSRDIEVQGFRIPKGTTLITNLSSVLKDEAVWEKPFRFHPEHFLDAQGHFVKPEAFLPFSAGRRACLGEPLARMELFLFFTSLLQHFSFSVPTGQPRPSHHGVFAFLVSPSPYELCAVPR

For experiment [12], the target named is Glucocorticoid receptor (Homo sapiens) (UniProt P04150). Briefly: GR-GFP Redistribution (AID 450;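 active = compounds whose dose series gives a full or clear partial fitted curve of increased nuclear translocation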; also: potency is read from the fitted curve at half-maximal effect). To be noted: U2OS GR-GFP nuclear translocation, laser cytometry, 2 h.
Sequence of Glucocorticoid receptor (Homo sapiens) (P04150 whole entry, looked up, the tested form may be a part): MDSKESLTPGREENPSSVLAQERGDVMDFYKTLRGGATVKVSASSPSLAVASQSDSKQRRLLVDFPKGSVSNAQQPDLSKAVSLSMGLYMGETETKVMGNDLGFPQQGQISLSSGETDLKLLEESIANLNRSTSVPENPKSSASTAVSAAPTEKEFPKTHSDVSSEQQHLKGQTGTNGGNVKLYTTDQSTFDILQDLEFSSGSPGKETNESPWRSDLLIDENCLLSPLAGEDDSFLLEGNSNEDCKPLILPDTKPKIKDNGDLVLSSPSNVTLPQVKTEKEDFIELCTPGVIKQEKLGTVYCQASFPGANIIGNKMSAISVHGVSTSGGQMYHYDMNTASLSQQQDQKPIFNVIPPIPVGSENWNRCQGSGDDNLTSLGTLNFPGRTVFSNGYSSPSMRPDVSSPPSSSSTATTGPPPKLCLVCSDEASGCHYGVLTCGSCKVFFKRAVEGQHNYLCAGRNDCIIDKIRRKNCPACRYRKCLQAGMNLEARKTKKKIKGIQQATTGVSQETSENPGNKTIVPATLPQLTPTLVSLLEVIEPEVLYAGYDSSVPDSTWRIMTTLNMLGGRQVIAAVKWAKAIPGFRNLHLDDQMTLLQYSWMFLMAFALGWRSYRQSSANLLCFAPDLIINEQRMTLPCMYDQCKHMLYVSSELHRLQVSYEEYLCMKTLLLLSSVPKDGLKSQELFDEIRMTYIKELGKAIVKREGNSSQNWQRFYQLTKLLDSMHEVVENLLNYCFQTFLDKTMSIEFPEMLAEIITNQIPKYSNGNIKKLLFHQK
Setting [13] is: measured here: cell count channel max response.
[14] abbreviates: measured here: lipid channel max response.

Sequence of 3',5'-cyclic-AMP phosphodiesterase 4B (Homo sapiens) (Q07343 whole entry, looked up): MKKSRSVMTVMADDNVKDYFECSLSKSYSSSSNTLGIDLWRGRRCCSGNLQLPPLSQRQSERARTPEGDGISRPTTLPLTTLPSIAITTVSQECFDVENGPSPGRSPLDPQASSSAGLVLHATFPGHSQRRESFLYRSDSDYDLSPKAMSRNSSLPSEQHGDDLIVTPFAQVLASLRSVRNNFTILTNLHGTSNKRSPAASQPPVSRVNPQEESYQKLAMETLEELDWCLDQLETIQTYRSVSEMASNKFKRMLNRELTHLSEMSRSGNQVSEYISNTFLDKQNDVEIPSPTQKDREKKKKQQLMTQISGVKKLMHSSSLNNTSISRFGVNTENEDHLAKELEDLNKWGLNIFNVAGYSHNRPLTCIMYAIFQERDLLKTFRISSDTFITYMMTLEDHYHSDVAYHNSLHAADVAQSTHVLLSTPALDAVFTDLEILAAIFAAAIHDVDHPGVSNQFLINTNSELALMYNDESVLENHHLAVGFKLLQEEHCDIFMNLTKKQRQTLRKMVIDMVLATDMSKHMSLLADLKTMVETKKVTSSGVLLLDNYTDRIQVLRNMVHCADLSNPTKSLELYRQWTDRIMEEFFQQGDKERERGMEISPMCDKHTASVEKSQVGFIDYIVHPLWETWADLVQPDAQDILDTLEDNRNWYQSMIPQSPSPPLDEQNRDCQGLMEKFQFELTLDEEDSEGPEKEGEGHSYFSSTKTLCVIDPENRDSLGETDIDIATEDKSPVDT
Sequence of Cytochrome P450 3A4 (Homo sapiens) (P08684 whole entry, looked up): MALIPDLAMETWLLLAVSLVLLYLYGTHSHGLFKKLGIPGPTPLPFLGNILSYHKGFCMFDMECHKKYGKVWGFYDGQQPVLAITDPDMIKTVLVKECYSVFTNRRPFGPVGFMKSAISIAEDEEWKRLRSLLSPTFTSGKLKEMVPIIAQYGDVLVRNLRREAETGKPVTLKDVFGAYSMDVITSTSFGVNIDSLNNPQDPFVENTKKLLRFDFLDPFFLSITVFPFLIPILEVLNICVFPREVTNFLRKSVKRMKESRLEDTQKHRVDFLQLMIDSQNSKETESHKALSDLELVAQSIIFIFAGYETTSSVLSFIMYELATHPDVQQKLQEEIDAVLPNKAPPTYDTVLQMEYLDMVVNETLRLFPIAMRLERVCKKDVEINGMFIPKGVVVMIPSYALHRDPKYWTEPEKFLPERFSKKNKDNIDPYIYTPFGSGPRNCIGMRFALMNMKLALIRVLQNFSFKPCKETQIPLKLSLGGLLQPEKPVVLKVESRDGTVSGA
Sequence of Lysosomal acid glucosylceramidase (Homo sapiens) (P04062 whole entry, looked up): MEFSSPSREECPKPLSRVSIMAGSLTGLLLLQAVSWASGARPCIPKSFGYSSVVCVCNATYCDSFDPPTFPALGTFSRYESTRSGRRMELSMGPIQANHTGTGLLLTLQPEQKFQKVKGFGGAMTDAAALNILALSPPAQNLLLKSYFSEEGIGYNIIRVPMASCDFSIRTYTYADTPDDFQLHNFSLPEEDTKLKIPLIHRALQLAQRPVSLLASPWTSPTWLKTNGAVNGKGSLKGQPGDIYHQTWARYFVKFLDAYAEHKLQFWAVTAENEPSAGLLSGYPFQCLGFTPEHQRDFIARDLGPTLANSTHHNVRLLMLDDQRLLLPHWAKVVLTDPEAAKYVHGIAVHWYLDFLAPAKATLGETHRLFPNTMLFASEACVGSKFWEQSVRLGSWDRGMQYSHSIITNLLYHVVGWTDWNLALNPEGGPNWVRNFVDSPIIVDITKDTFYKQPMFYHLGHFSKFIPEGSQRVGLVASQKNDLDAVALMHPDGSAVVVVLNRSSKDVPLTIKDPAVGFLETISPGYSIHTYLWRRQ
Sequence of Cytochrome P450 1A2 (Homo sapiens) (P05177 whole entry, looked up): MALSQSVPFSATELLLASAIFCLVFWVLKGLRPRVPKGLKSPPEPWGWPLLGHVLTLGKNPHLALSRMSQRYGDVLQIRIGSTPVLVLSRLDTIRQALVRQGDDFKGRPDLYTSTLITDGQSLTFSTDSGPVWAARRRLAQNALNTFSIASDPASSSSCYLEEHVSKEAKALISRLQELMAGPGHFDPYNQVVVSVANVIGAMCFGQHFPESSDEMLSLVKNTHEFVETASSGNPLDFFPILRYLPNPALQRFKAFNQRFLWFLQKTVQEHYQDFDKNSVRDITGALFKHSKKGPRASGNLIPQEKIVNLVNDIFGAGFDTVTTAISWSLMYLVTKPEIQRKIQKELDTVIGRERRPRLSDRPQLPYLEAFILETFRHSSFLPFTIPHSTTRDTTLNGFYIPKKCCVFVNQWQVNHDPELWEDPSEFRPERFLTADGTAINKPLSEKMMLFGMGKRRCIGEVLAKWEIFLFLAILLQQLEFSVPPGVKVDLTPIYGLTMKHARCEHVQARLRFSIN

For `CC(=O)N1CCC2(CCCN(Cc3ccc(C#N)cc3)C2)CC1`, the results for the Potency in experiment [1] and in experiment [4] were > 11.4 µM (inactive) and > 46 µM (inactive), respectively. Moreover, the values for the activity change, negative = inhibition in [2] and in experiment [7] were 1.53% (inactive) and 4.86% (inactive), respectively. In experiment [3], the activity, negative = inhibition is 6.73% (inactive). Further, the Potency entry in experiment [5] and in experiment [6] was “inactive” throughout. The max response turned out to be 10.3% in experiment [7] (setting [13]) and 18.3% in experiment [7] (setting [14]). The result in [8] was inactive.
Regarding `N#Cc1ccc(CN2CC[C@@]3(CCCN(C(=O)c4cccc(F)c4)C3)C2)cc1`, the Potency in experiment [1] is > 11.4 µM (inactive); in experiment [4] it was > 46 µM (inactive). Also, the activity change, negative = inhibition is -24.8% (inactive) in experiment [2] and -0.514% (inactive) in experiment [7]. Besides, the activity, negative = inhibition in experiment [3] is -4.01% (inactive). Moreover, the Potency result in experiment [5] and in [6] was “inactive” throughout. The max response in [7] (setting [13]) stood at 0.82%; in experiment [7] (setting [14]) it was 2.5%. Further, the result in [8] was inactive.
Consider `Cn1cccc1C(=O)N1CCC2(CC1)CCN(c1ccncc1)CC2`, for which the Potency was > 11.4 µM (inactive) in [1] and > 46 µM (inactive) in experiment [4]. The activity change, negative = inhibition in experiment [2] was -0.611% (inactive); in experiment [7] it was 1.02% (inactive). Besides, in experiment [3], the activity, negative = inhibition was 6.85% (inactive). Also, the Potency result in [5] and in experiment [6] was “inactive” each time. Further, the max response in experiment [7] (setting [13]) was -0.0216%; in experiment [7] (setting [14]), 2.95%. In addition, in [8], the outcome was inactive.
With `COc1ccc(C(=O)N2CCC3(CCN(CC(C)C)CC3)CC2)cc1`, the results for the Potency in experiment [1] and in experiment [4] were > 11.4 µM (inactive) and > 46 µM (inactive), respectively. Also, the figures for the activity change, negative = inhibition in [2] and in [7] were -18% (inactive) and -2.62% (inactive), respectively. In addition, the activity, negative = inhibition in experiment [3] is -2.75% (inactive). Moreover, the Potency result in experiment [5] and in [6] was “inactive” throughout. The max response in experiment [7] (setting [13]) is -10.1%; in [7] (setting [14]) it was -11.3%. Besides, the result in [8] was inactive.
`COc1ccc(C(=O)N2CCC3(CCCN(c4ccccc4)C3)CC2)cc1`: the Potency in experiment [1] was > 11.4 µM (inactive); in experiment [4] it was > 46 µM (inactive). The activity change, negative = inhibition in experiment [2] is -1.35% (inactive); in experiment [7], -17.3% (inactive). For the same molecule, the activity, negative = inhibition in experiment [3] is -0.767% (inactive). Also, the Potency result in experiment [5] and in [6] was “inactive” each time. The values for the max response in [7] (setting [13]) and in experiment [7] (setting [14]) were 1.98% and -15%, respectively. Moreover, the result in experiment [8] was inactive.
Turning to `COc1ccc(C(=O)N2CCC3(CCCN(Cc4ccccc4)C3)CC2)cc1`, the Potency in experiment [1] is > 11.4 µM (inactive); in experiment [4], > 46 µM (inactive); in [11], 7.94 µM (active). Besides, the Potency entry in [9], in [5], in experiment [6] and in experiment [10] was “inactive” in each case. Also, the activity, negative = inhibition in experiment [3] is -10.9% (inactive). Further, in [7], the activity change, negative = inhibition is 4.53% (inactive). Further, the max response in experiment [7] (setting [13]) turned out to be 1.31%; in experiment [7] (setting [14]) it was 6.86%. In addition, the result in experiment [8] was inactive.
In the case of `COC(=O)N1CCC2(CCCN(C(=O)Nc3cccc(C#N)c3)C2)CC1`, the Potency in experiment [1] is > 11.4 µM (inactive); in experiment [4], > 46 µM (inactive). For the same molecule, the activity change, negative = inhibition in [2] is -0.449% (inactive); in experiment [7] it was 4.6% (inactive). For the same molecule, the Potency entry in [5], in experiment [6] and in experiment [10] was “inactive” in each case. The max response was found to be 16% in [7] (setting [13]) and 23.7% in experiment [7] (setting [14]). For the same molecule, in experiment [8], the outcome was inactive.
As to `CCNc1ncc2nc(-c3ccc(OC)cc3)c(=O)n(Cc3cccc(OC)c3)c2n1`, the Potency in [1] was > 11.4 µM (inactive); in experiment [9], 15.8 µM (active); in [12] it was > 9.22 µM (inactive); in experiment [4], > 46 µM (inactive). Further, the Potency entry in experiment [5] and in [10] was “inactive” in each case. For the same molecule, the activity change, negative = inhibition in [7] was -12% (inactive). The results for the max response in [7] (setting [13]) and in experiment [7] (setting [14]) were -21.5% and -29.7%, respectively. In addition, the outcome in [8] was inactive.
